Results filed as inconclusive are left out. Calls of active or inactive are those of the source. The calls were made as follows: active = hit-call score of the fitted dose curve at least 0.9, where 1 is the maximum; inconclusive = response in the unintended direction; inactive = score below 0.9.
Tests used:
[1] = molecular target: Cellular tumor antigen p53 (Homo sapiens) (UniProt P04637); assay: TOX21_p53_BLA_p2_ratio: Tox21 HCT-116 p53 Agonism Beta-lactamase Assay, Ratio, Phase 2 (AID 2283592)
Sequence of Cellular tumor antigen p53 (Homo sapiens) (P04637 whole entry, looked up): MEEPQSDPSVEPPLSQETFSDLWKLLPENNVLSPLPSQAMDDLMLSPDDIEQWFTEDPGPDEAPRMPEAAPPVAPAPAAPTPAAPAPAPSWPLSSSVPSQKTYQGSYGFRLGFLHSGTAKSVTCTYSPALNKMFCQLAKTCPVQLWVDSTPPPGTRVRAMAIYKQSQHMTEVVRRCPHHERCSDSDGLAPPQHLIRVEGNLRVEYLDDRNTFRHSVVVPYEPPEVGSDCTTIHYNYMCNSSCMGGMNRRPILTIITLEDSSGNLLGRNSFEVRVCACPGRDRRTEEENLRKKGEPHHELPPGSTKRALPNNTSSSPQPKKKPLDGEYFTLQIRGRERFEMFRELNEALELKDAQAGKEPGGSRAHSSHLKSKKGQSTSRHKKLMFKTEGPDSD
Outline: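 In this cell-based reporter format, HCT116 cells were dosed with chemicals delivered from DMSO by 217-fold dilution and incubated 16 h at 37C. Emission at 460 and 530 nm after 2 h CCF4-AM loading provided the ratio, fitted upward versus DMSO.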

[2] = TOX21_p53_BLA_p3_viability: Viability Assessment in the Tox21 HCT-116 p53 Agonism Beta-lactamase Assay, Phase 3 (AID 2283593);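 also: cells exposed to compound for 16 h before reading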
Outline: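 HCT116 cells, 4000/well, dosed 5 h after plating by pin transfer (217-fold dilution from DMSO stock) and incubated 16 h at 37C, 5% CO2. Viability read as ATP luminescence with CellTiter-Glo after 30 min at room temperature.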

[3] = molecular target: Cellular tumor antigen p53 (Homo sapiens) (UniProt P04637); assay: TOX21_p53_BLA_p3_ratio: Tox21 HCT-116 p53 Agonism Beta-lactamase Assay, Ratio, Phase 3 (AID 2283596)
Outline: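 HCT116 p53-bla cells (4000/well) given compound in DMSO (217-fold dilution) after 5 h, incubated 16 h at 37C. CCF4-AM substrate 2 h at room temperature; 460/530 nm emission ratio, gain fitted against DMSO.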

[4] = molecular target: Cellular tumor antigen p53 (Homo sapiens) (UniProt P04637); assay: TOX21_p53_BLA_p5_ratio: Tox21 HCT-116 p53 Agonism Beta-lactamase Assay, Ratio, Phase 5 (AID 2283599)
Outline: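 HCT-116 p53-bla cells (4000/well) plated 5 h, dosed with compound (217-fold DMSO dilution) for 16 h at 37 C; CCF4-AM substrate 2 h at room temperature. Activity is the 460/530 nm emission ratio (405 nm excitation), fitted in gain-of-signal direction versus DMSO.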

[5] = molecular target: Cellular tumor antigen p53 (Homo sapiens) (UniProt P04637); assay: TOX21_p53_BLA_p4_ratio: Tox21 HCT-116 p53 Agonism Beta-lactamase Assay, Ratio, Phase 4 (AID 2283601)
Outline: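 HCT-116 p53 beta-lactamase reporter cells (4000/well) preincubated 5 h, then compound (217-fold dilution of DMSO stock) for 16 h at 37C. CCF4-AM substrate added 2 h at room temperature; 460/530 nm emission ratio fitted upward versus DMSO.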

[6] = TOX21_p53_BLA_p5_viability: Viability Assessment in the Tox21 HCT-116 p53 Agonism Beta-lactamase Assay, Phase 5 (AID 2283600)
Outline: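 Compounds, pinned from DMSO at 217-fold dilution, were left on the cells for 16 h. The viability endpoint was ATP content measured by CellTiter-Glo luminescence, where falling signal reflects cytotoxicity.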

[7] = TOX21_p53_BLA_p4_viability: Viability Assessment in the Tox21 HCT-116 p53 Agonism Beta-lactamase Assay, Phase 4 (AID 2283597);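 also: hits lower the luminescence signal meaning cytotoxicity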
Outline: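 We seeded HCT116 p53 reporter cells at 4000/well and waited 5 h. We then added compounds in DMSO at a 217-fold dilution and incubated for 16 h. Viability was read as CellTiter-Glo luminescence after 30 min at RT.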

Measured: AC50

CC=CCC#N
not listed: [6] | [7]
inactive: all other assays above

CCCCN(N=O)C(=N)N[N+](=O)[O-]
inactive: [2] | [6]
active: [1] 57 µM | [3] 56.4 µM | [4] 55.2 µM | [5] 40.7 µM

CNc1ccc(C(=O)CC(O)CCC(C)C2OC(=O)CC(O)CC(=O)CC(O)CC(O)CC(O)CC(O)CC3(O)CC(O)C(C(=O)OC)C(CC(O[C@@H]4O[C@H](C)[C@@H](O)[C@H](N)[C@@H]4O)/C=C/C=C/C=C/C=C/C=C/C=C/C=C/C2C)O3)cc1 (some centres undefined) (tested in a mixture with another compound)
active: [1] 37.8 µM
not listed: [4]
inactive: all other assays above

O=C(O)C(Br)CBr (centres undefined)
not listed: [6] | [7]
inactive: all other assays above

CCCN
not listed: [7]
inactive: all other assays above

CN(C)[C@H](Cc1ccccc1)c1ccccc1
active: [2] 37.9 µM
inactive: [1] | [3] | [4] | [6]

Cc1ccc(Cl)c(O)c1
not listed: [7]
inactive: all other assays above

Reference: PubChem BioAssay (EPA / NIEHS)
